Screening data deposited in PubChem by Broad Institute.
HSF1 inh: HSF1 inhibitors in luciferase reporter cells, primary screen, cell-based, NIH3T3, luminescence; 0.77% of 300,000 active; AID 2098, 2009; activity change, negative = inhibition, % at 7.5 µM (by protocol); NIH3T3-HGL HSE-luciferase, MG132-induced, luminescence 8 h; hits give low values;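 active = more than half of replicate wells show activity change below -50%, luminescence cut by over half; inconclusive = some wells, but at most half, below -50%; inactive = no replicate well below -50%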;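 also: luciferase reports HSF-1 transcriptional activity via heat shock element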
esBAF inh: Bmi1 luciferase reporter increase in mESCs, primary screen, esBAF inhibitor project, mouse ES cells, Bmi1 luciferase knock-in, single point. 24 h; 100% = twice the neutral-well signal. reporter increase, % at 12.5 µM. 2% of 350,000 active; in the data active = activation above about 40%; inconclusive = no clear call, values can overlap the other calls;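 also: a rise in the Bmi1 reporter signal indicates esBAF inhibition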
HSF-1 act: HSF-1 activators, primary screen, NIH3T3-HGL cells, MG132 stress, luminescence, single point; AID 504408, 2011; 1.7% of 300,000 active; activation, % at 9 µM; NIH3T3-HGL HSF-1 luciferase reporter, 8 h; 100% = twice DMSO control signal;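 active = mean replicate activation of at least 50% with a set share of replicates each reaching 50%; inconclusive = only one of those two conditions met; inactive = mean below 50% and too few replicates reaching it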
MITF TRPM1 HTS: activators of MITF-driven TRPM1 promoter reporter, primary screen, cell-based, SK-MEL-5, luciferase, single point; SK-MEL-5 TRPM1-promoter luciferase, 24 h; % of positive control, neutral wells = 0; activation, % at 12.5 µM; 0.75% of 300,000 active; AID 588334, 2011;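 active = mean activation of at least 80% with every replicate also reaching 80%; inconclusive = mean reaches 80% but some replicate falls short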
Wnt act: Wnt/beta-catenin pathway activators, primary screen, cell-based, plate reader, single point | Wnt/beta-catenin reporter cell assay, activator | activation, % at 9.35 µM | 1.2% of 300,000 active | AID 743398, 2014; in the data active = activation above about 30%, passing the limit was not always enough; inconclusive = no clear call, values can overlap the other calls
A number is an active result; – = inactive; ? = inconclusive; · = not tested or not shown. In the library only some 3.8% were active in any assay of this set; here they are far more common.

SMILES	HSF1 inh	esBAF inh	HSF-1 act	MITF TRPM1 HTS	Wnt act
Clc1ccccc1-c1ncc(-c2ccccc2)o1	–	–	?	–	57
O=C(Nc1nc(-c2ccc(F)c(F)c2)cs1)C1=COCCO1	·	53	·	–	–
CNC(=O)C[C@@H]1CC[C@@H]2[C@@H](COc3ccc(NC(=O)Nc4ccc(F)c(F)c4)cc3C(=O)N2C)O1	·	–	·	·	·
O=C1c2cccc3cccc(c23)C(=O)N1CCc1ccccc1	–	·	59	–	–
CC(C)c1ccc(/C=N/NC(=O)CCNC(=O)c2ccccc2)cc1	–	62	–	–	–
C[C@@H]1CCCCO[C@H](CN(C)C(=O)C2CCCCC2)[C@H](C)CN([C@@H](C)CO)C(=O)c2cc(NC(=O)Nc3ccc4c(c3)OCO4)ccc2O1	·	–	·	·	·
CCc1nnc(NC(=O)c2nc(S(=O)(=O)Cc3ccccc3)ncc2Cl)s1	–	–	–	–	–
CCOC(=O)C1CCN(S(=O)(=O)c2c(Cl)ccc3nonc23)CC1	–	–	197	–	–
O=C(Nc1ccc(F)c(F)c1)c1ccc2c(c1)OCO2	–	58.1	–	84.7	·
COc1ccccc1NS(=O)(=O)c1ccc(C)c(C(=O)Nc2cc(C)on2)c1	·	–	·	–	–
O=C(Nc1ccc(Cl)cc1)Nc1ccccc1C(=O)NCc1ccco1	–	–	–	–	40
C[C@H](CO)N1C[C@H](C)[C@@H](CN(C)C(=O)Nc2cc(F)ccc2F)Oc2cc(-c3cccc(F)c3)ccc2S1(=O)=O	·	–	·	·	·
C[C@H]1CN([C@@H](C)CO)C(=O)c2cccc(N(C)C)c2O[C@@H]1CN(C)Cc1ccc(C(=O)O)cc1	·	–	·	·	·
CC(C)c1ccc(NC(=O)C(c2ccccc2)N2CC(=O)Nc3ccccc32)cc1 (stereo not given)	–	66	–	·	–
C[C@@H]1CN([C@@H](C)CO)C(=O)Cc2cc(NS(C)(=O)=O)ccc2O[C@@H]1CN(C)C(=O)Nc1ccccc1	·	–	·	·	·
C[C@H]1CCCCO[C@@H](CN(C)Cc2ccncc2)[C@@H](C)CN([C@@H](C)CO)C(=O)c2cc(NC(=O)Nc3ccc4c(c3)OCO4)ccc2O1	·	80	·	·	·
Cc1ccc(-c2cnn(-c3ccccc3)c2N)cc1	–	–	–	–	43
CC(=O)CC(=O)Nc1ccc2ccccc2c1	–	–	–	·	–
CC(=O)Nc1ccc(NC(=O)COC(=O)c2c(C)nn(-c3ccccc3)c2C)cc1	–	·	–	–	–
c1ccc(N2CC3CCc4ccccc4C3=N2)cc1 (stereo not given)	–	·	57	·	?
O=c1[nH]c(N/N=C/c2ccccc2)nc2ccccc12	–	–	–	–	·
CCN(CC)CCCN1CC(O)=C(c2nc3ccccc3s2)C1=N	–	·	–	–	·
COc1ccc(-c2cn(CC[C@H]3CC[C@@H](NC(=O)Cc4ccccn4)[C@@H](CO)O3)nn2)cc1	·	–	·	·	·
CCCNC(=O)Nc1ccc2c(c1)OC[C@@H](C)N(C(=O)c1ccccc1F)C[C@@H](C)[C@@H](OC)CN(C)C2=O	·	–	·	·	·
O=C(c1ccccc1Cl)N1CCN(S(=O)(=O)c2cccs2)CC1	–	–	–	–	–
SMILES	HSF1 inh	esBAF inh	HSF-1 act	MITF TRPM1 HTS	Wnt act
COc1ccc(-c2cc(C(=O)NC3CCCC3)c3ccccc3n2)cc1OC	–	–	–	–	–
COc1ccccc1N1CCN(CC(=O)c2ccc(F)cc2)CC1	–	41.9	–	·	–
COc1ccc(NC(=O)c2noc3c2CCC3)cc1	–	95	–	·	–
COCC#Cc1cnc2c(c1)C(=O)N([C@H](C)CO)C[C@@H](C)[C@H](CN(C)C(=O)CN1CCOCC1)O2	·	–	·	·	·
Nc1nc2ccc(C(=O)Nc3ccccc3)cc2s1	–	51	–	–	·
COc1ccc(C(=O)/C=C/Nc2cc(C)ccn2)cc1	–	·	–	·	–
COc1ccc(C(=O)NCCSC2CCCCC2)cc1	–	·	51	–	·
Cc1cc(N/N=C/c2ccc(O)c(C)c2O)nc(-c2ccccc2O)n1	-59	·	–	–	–
CN(C(=O)c1ccc2nc(N)sc2c1)c1ccccc1	–	–	–	·	–
CCc1ccccc1NC(=O)CCS(=O)(=O)c1ccc(OC)cc1	-79.4	–	–	–	–
O=C(c1ccco1)N1CCN(Cc2c(Cl)cccc2Cl)CC1	–	59	–	–	–
O=C1CC(c2cccs2)Sc2nc3ccccc3n21 (stereo not given)	–	·	–	–	·
O=C(Nc1ccc(Cl)cc1)c1ccc2c(c1)OCO2	–	·	59.7	–	·
